Measurements reported in the supplement of paper PMC10338343.
± gives the standard deviation.

system: MILI (PIWIL2) piRISC loaded with L1MC piRNA (26 nt); experiment: pre-steady-state target cleavage rate (min^-1); guide: L1MC piRNA 5'p-UAACUAAAUACUAUGCAAGCUGUAGG; MIWI and MILI are mouse PIWI proteins and EfPiwi is from a freshwater sponge; tags in brackets are library labels; higher = faster piRNA-guided slicing of the target; conditions: auxiliary factor: 500 nM mouse GTSF1
Summary of the method: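 Reactions were run for 0–8 or 0–960 min at 33 °C in HEPES–potassium acetate buffer, combining 1 nM active affinity-purified piRISC with one synthetic guide, […] transcribed, DNA-blocked target RNA library and, in some cases, 500 nM GTSF1 partner protein. Sequencing of uncleaved targets followed, with normalisation to depth and to weakly complementary targets. Three trials were pooled, k3 was capped at 0.0001 min^-1, and the pre-steady-state cleavage rate was taken from a burst-and-steady-state fit.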
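Note: 1 nM active piRISC with 0.1 nM target library at 33 °C single turnover.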

| Sequence | pre-steady-state target cleavage rate |
| --- | --- |
| UCCUGGAUGUCGUUCAUAGUAUUUAGUUA | 0.013 ± 0.0035 |
| UCCUGGAUGUCCUUGGAAAGUAUUUAGUUA | 0.0226 ± 0.0071 |
| UCCUGGAUGUCGUUGCAUAGUAUUUUGUUA | 0.194 ± 0.044 |
| UCCUGGAUGUGCUUCGAUAGUAUUUAGUUA | 0.0415 ± 0.0078 |
| UCCUGGAUGAGCUUGCAUAGAAUUUAGUUA | 0.0653 ± 0.017 |
| UCCUGGAUGUCGAAGCAUAGUAUUGUAGUUA | 0.00801 ± 0.0041 |
| UCCUGGAUGUCGUUGCAUAGUAUAUUGUUA | 0.0458 ± 0.017 |
| UCCUGGAUGUCGAAGCAUAGUAUUUACGUUA | 0.0359 ± 0.0066 |
| UCCUCCUACAGCUUGCAUUCUAUUUACAAA | 0.0257 ± 0.0099 |
| UCCUGGAUGAGCUUGCAUAGUCAUUUAGUUA | 0.00477 ± 0.0039 |
| UCCUGCUACAGCUUGGAUAGUAUUUACUUA | 0.00864 ± 0.0043 |
| UCCUGGAUGUCGAACCAUAGUAUUUAGUUUA | 0.00592 ± 0.0031 |
| UCCUGGAUGAGCUUGCAUAGUUUAUAGUUA | 0.0127 ± 0.0052 |
| UCCUGGAUGUGCUUGGUUAGUAUUUAGAAA | 0.00692 ± 0.0045 |
| UCCUGGAUGUCCUUGCAAAGUAUUUUGUUA | 0.0119 ± 0.0056 |
| UCCUGGAUGUCCUUGCAUAGUAUAUUGUUA | 0.0329 ± 0.0079 |

| Sequence | pre-steady-state target cleavage rate |
| --- | --- |
| UCCUGGAUGUCCUUGCAUAGUAAAAAGUAA | 0.00651 ± 0.0043 |
| UCCUGGAUGUCGAUGGAUAGUAUUUAGUAA | 0.00684 ± 0.0036 |
| UCCUGGUAGAGCUUGCAUAGUAUUUUCAAA | 0.00621 ± 0.0031 |
| UCCUGGAUGUCCUUGGAUACUAUUUAGUUA | 0.0119 ± 0.0061 |
| UCCUGGAUGUGCUUGCAUAGUAUAAAGUAA | 0.0114 ± 0.0059 |
| UCCUGGAUCAGCUUGCAUAGUAUAAUCAAA | 0.0782 ± 0.019 |
| UCCUGGUACAGCUUGCAUAGAUUUUAGUAA | 0.0172 ± 0.008 |
| UCCUGGAACAGCUUGCAUAGUAUAAAGUAA | 0.249 ± 0.063 |
| UCCUGGAUGUCCUUGCAUAGUAUUUGUUA | 0.0123 ± 0.0057 |
| UCCUGGAUGUGCUUGCAAAGUAUUUUGUUA | 0.0179 ± 0.0057 |
| UCCUGGUACAGCUUGCAUACUAUUUUGUUA | 0.0288 ± 0.011 |
| UCCUGGUACAGCUUGCAUAGGAUUUAGUUA | 0.00737 ± 0.0052 |
| UCCUGGUACAGCAUGCAUAGAAUUUAGUUA | 0.197 ± 0.07 |
| UCCUCCUACAGCUUGCAUACGUAUUUAGUUA | 0.00561 ± 0.0046 |
| UCCUGGAACAGCUUGCUAUGUAUUUAGUAA | 0.0125 ± 0.0054 |

same assay, conditions: auxiliary factor: none (no GTSF1)

| Sequence | pre-steady-state target cleavage rate |
| --- | --- |
| UCCUGGAUGUCGAACGUAAGUAAUUUGUUA | < 0.0001 |
| UCCUGGAUGUCGAACGUAUGAAUUUUGUUA | < 0.0001 |
| UCCUGGAUGUCGAACGUAUGUAUUUAGUA | < 0.0001 |
| UCCUGGAUGUCGAACCAUACUAUUAAGUUA | < 0.0001 |
| UCCUGGAUGUCGAACCUUAGUAUUUAGAUA | < 0.0001 |
| UCCUGGAUGUCGAACGUUAGUAUAUUGUUA | < 0.0001 |
| UCCUGGAUGUCGAACGUGAGUAUUUAGUUA | < 0.0001 |
| UCCUGGAUGUCGAACAAUAGUAUUUAGUUA | < 0.0001 |
| UCCUGGAUGUCGAAGCAUUGUAUAUAGUUA | < 0.0001 |
